Set-up in all cases: scale not given: direction of the effect not stated beside the values
Assay [1] addresses Protein translocase subunit SecA (Escherichia coli (strain K12)) (UniProt P10408). Put plainly: Assay to Identify E. coli SecA ATPase Inhibitors. Particulars: 30 µM. The class given is functional.
Assay [2] deals with T1, Ubiquitin-activating enzyme e1, putative (Leishmania donovani (strain BPK282A1)) (UniProt E9BSI1).
T1 sequence (whole entry): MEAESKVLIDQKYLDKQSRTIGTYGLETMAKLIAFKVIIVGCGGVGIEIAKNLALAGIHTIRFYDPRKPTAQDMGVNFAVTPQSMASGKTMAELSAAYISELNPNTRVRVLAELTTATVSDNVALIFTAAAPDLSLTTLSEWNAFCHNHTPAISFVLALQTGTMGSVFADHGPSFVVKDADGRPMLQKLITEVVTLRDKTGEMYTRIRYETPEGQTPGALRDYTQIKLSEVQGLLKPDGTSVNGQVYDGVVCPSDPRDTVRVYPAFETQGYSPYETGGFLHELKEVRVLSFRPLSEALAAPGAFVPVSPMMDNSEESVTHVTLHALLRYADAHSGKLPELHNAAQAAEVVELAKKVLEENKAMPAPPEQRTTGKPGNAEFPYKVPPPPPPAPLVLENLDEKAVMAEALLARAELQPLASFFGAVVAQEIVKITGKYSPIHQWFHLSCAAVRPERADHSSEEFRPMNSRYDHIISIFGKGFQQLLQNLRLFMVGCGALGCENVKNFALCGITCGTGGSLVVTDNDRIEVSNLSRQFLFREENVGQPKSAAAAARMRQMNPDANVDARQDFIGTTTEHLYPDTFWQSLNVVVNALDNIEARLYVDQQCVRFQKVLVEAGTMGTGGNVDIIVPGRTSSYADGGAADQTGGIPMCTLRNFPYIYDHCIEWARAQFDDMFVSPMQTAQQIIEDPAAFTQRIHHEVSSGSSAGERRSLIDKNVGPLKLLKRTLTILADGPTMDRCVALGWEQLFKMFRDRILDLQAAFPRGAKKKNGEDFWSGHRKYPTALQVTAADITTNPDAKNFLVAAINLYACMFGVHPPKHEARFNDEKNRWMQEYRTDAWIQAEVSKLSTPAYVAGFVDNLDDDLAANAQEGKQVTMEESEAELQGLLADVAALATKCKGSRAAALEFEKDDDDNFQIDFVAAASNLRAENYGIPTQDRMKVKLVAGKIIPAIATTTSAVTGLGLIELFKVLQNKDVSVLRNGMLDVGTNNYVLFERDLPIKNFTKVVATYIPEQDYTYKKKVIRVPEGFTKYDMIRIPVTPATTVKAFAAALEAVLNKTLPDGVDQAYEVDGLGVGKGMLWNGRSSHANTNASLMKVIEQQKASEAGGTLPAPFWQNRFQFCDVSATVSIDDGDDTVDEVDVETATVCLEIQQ
Put plainly: Leishmania donovani Ubiquitin Activating Enzyme (LdE1). The class given is functional. As to conditions: 30 µM.

The target of assay [3] is AMP-activated protein kinase, AMPK (Homo sapiens) (UniProt P54646+O43741+P54619+Q9UGJ0+Q9Y478+Q13131+Q9UGI9). Put plainly: AMP-dependent Kinase enzyme assay. An in vitro enzyme assay that detects ADP turnover that is directly proportional to AMPK activity. This uses naive AMPK that is activated during the assay with MK-8722. Type of assay: functional. As to conditions: 30 µM.

Assay [4] deals with Sialic acid-binding Ig-like lectin 9 (Homo sapiens) (UniProt Q9Y336). Put plainly: Hs-Siglec9 ALPHAscreen SOP 20170721. Particulars: 10 µM.
Sequence of Sialic acid-binding Ig-like lectin 9 (Homo sapiens) (Q9Y336 whole entry): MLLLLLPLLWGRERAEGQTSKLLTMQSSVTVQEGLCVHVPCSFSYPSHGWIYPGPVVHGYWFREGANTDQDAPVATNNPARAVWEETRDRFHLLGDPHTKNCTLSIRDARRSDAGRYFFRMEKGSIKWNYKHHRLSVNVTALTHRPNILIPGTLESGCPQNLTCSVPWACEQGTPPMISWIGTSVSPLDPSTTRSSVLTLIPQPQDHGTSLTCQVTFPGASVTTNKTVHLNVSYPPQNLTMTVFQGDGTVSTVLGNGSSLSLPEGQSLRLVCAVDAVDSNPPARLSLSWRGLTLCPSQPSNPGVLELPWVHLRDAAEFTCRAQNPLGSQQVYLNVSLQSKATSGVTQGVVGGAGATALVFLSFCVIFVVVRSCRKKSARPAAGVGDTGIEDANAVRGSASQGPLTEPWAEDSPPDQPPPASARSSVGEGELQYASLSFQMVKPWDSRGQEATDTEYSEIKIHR
The next assay has as its system Trypanosoma cruzi. Put plainly: Trypanosoma cruzi phosphomannomutase and mannose-1-phosphate guanylyltransferase assay. The class given is functional. As to conditions: 10 µM.
The target in assay [5] is T2, Arginase-2, mitochondrial (Homo sapiens) (UniProt P78540).
T2 sequence (whole entry): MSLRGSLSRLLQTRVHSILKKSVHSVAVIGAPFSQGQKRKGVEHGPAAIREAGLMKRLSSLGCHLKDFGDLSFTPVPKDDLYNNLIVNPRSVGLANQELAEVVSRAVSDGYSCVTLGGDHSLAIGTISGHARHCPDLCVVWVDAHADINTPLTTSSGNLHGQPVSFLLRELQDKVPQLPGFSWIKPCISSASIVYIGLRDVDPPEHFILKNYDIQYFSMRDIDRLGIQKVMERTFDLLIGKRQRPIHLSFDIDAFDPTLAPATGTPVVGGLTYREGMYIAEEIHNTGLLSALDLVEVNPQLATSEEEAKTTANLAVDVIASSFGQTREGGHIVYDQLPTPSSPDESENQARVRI
Put plainly: in vitro enzyme assay to detect the production of urea directly proportional to the activity of Arginase II. Also: in the data most compounds retested in dose-response had high values. Particulars: 33.3 µM. Type of assay: functional.

For assay [6], the target named is T3, Proteasome subunit beta (Trypanosoma cruzi) (UniProt O96673).
T3 sequence (whole entry): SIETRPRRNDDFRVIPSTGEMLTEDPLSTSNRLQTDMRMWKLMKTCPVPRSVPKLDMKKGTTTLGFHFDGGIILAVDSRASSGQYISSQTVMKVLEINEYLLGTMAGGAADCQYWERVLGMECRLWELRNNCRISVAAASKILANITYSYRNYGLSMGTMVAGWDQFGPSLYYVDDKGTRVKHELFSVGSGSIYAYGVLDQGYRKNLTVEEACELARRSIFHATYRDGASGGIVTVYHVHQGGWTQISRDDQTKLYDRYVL
Put plainly: Trypanosoma cruzi proteasome chymotrypsin-like activity (TcProtChymo) assay. Also: in the data most compounds retested in dose-response had high values. As to conditions: 9.37 µM. The class given is functional.

The species entered for the next assay is Homo sapiens. Put plainly: To identify inhibition of the IFN signalling (Jak-Stat) pathway via expression of an eGFP reporter gene under the control of an IFN-stimulated response element (ISRE) containing MxA promoter. Particulars: 30 µM. Type of assay: functional.
The target of assay [7] is T4, Tyrosyl-tRNA synthetase, putative (Trypanosoma cruzi (strain CL Brener)) (UniProt Q4DSP6).
T4 sequence (whole entry): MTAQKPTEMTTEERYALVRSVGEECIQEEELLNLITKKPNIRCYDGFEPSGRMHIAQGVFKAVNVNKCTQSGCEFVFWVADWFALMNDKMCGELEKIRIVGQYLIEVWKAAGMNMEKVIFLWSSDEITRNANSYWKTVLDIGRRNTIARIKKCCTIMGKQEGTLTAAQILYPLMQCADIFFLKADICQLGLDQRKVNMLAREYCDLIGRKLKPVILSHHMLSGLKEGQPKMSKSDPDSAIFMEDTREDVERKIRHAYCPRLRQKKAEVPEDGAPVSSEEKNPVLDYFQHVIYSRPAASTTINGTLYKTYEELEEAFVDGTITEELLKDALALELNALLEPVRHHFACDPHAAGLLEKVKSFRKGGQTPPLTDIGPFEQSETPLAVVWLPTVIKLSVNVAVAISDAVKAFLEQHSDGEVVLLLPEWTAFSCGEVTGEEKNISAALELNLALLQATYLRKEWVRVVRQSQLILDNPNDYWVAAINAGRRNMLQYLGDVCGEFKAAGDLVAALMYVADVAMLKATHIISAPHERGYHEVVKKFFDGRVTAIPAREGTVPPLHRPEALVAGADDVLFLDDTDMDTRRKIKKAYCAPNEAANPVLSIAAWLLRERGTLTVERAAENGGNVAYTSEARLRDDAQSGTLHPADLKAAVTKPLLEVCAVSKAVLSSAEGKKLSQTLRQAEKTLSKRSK
Put plainly: Trypanosoma cruzi tyrosyl tRNA synthetase (TcYRS) _High Tyrosine SOP. Also: in the data most compounds retested in dose-response had high values. The class given is functional. As to conditions: 30 µM.

Assay [8] addresses T4, Tyrosyl-tRNA synthetase, putative (Trypanosoma cruzi (strain CL Brener)). Put plainly: Trypanosoma cruzi tyrosyl tRNA synthetase (TcYRS) SOP. Type of assay: functional. As to conditions: 30 µM.
Assay [9] deals with Chromo domain-containing protein 1 (Saccharomyces cerevisiae (strain ATCC 204508 / S288c) (Baker's yeast)) (UniProt P32657). Put plainly: ScCHD-1 Enzyme Inhibition Assay. Also: in the data most compounds retested in dose-response had high values. The class given is functional. As to conditions: 30 µM.
Sequence of Chromo domain-containing protein 1 (Saccharomyces cerevisiae (strain ATCC 204508 / S288c) (Baker's yeast)) (P32657 whole entry, the tested form may be a part): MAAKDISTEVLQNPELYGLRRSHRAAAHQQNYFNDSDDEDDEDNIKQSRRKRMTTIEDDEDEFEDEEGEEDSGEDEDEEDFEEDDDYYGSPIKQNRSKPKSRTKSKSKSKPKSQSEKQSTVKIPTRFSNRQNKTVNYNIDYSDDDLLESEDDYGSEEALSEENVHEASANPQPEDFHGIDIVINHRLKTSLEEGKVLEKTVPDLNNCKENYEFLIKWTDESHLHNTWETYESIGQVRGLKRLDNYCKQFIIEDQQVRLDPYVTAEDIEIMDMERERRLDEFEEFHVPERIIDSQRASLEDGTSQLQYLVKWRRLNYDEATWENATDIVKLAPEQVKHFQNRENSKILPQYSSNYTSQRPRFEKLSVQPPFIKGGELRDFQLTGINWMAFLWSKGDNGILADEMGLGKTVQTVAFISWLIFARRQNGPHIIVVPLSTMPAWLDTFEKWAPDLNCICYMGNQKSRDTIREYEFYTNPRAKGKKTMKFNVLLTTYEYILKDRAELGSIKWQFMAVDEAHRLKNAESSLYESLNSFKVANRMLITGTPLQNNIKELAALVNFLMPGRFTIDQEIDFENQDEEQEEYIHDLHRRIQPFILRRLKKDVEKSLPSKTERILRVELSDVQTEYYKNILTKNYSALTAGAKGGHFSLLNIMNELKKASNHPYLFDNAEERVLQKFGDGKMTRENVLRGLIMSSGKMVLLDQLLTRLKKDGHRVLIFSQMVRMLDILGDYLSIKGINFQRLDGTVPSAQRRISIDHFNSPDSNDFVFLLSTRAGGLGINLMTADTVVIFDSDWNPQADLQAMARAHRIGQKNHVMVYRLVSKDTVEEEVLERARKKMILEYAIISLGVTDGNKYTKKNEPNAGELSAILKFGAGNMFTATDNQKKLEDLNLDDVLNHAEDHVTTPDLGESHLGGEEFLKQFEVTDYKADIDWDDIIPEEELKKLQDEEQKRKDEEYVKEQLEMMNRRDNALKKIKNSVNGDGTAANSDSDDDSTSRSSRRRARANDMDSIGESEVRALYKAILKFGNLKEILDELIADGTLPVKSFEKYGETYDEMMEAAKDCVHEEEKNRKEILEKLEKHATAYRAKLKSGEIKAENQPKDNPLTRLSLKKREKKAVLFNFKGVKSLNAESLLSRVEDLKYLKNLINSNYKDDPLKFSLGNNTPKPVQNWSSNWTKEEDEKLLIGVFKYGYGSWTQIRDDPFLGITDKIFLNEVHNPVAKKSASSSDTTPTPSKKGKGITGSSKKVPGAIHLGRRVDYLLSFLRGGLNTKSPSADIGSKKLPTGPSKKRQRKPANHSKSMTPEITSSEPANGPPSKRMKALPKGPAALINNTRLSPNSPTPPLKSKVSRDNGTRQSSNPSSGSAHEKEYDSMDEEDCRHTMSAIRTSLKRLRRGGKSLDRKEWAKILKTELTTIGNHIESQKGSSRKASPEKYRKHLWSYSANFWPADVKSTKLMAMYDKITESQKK

Data on 9 compounds can be found in ChEMBL document CHEMBL3988442, “University of Dundee, Small-Polar-MMV Screening Library” (2021).

For part of these data: Results with a measured potency or affinity are listed apart.

Sequence of Protein translocase subunit SecA (Escherichia coli (strain K12)) (P10408 whole entry): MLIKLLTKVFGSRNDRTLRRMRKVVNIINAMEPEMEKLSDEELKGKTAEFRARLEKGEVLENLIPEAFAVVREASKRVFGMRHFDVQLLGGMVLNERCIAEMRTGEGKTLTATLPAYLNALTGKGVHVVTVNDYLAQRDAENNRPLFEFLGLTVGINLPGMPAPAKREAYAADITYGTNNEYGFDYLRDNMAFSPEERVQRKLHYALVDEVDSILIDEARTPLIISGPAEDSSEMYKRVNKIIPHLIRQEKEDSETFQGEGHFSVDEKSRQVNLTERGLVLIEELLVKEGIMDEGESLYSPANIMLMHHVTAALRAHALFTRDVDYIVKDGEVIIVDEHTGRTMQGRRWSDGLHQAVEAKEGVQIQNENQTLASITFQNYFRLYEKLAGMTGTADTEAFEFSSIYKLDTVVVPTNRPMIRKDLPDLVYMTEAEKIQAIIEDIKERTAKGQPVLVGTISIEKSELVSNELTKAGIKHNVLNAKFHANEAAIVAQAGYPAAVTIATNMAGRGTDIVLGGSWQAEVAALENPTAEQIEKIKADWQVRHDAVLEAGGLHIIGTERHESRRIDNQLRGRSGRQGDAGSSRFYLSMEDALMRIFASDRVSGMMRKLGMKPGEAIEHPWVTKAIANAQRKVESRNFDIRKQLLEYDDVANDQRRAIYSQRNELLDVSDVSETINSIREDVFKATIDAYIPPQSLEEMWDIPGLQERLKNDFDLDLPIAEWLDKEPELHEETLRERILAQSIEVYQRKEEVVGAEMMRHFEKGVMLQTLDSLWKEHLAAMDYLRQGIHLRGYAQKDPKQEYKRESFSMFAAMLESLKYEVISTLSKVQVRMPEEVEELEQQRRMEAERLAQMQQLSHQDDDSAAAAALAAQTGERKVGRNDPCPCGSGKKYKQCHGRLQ

Regarding `CCn1c(C(=O)N2CCN(CC(C)O)CC2)cc2ccccc21` (centres undefined), the Percent Effect in assay [1] is -8.12%; in assay [2], 7.79%; in [3], -6.74%; in assay [4] it was 7.69%; with Trypanosoma cruzi it was 10.1%; in assay [5] it was -1.78%. Further, the Percent Effect in assay [6] is 6.42%; in the assay listed under Homo sapiens it was -0.229%; in assay [7], 3.88%; in assay [8], 21.9%; in [9], -10.6%.
Take `COc1cc(N2C[C@@H]3COC[C@]3(COc3cccnc3)C2)ncn1`: the Percent Effect in [1] was -4.12%; in assay [2] it was 16.2%; in assay [3], 3.02%; in assay [4], -8.65%; in the assay on Trypanosoma cruzi, 5.38%; in assay [5], -2.87%. For the same compound, the Percent Effect in [6] was 18.4%; in the assay listed under Homo sapiens, 21.1%; in assay [7], 2.16%; in assay [8], 12.8%; in [9] it was -1.83%.
Regarding `COc1cccc(CNCCc2cc(F)cc3c2OCOC3)c1`, the Percent Effect in assay [1] is -2.14%; in assay [2], 1.39%; in [3], -14.2%; in assay [4] it was 27%; with Trypanosoma cruzi, 6.51%; in assay [5], 3.53%. Besides, the Percent Effect was 8.42% in assay [6]; 1.36% in the assay listed under Homo sapiens; 0% in assay [7]; 5.13% in assay [8]; -4.8% in assay [9].
For `Cn1ncc2c1CCCC2NCc1cc(Br)cs1` (centres undefined), the Percent Effect in [1] is -0.998%; in assay [2], 13%; in assay [3] it was 0.777%; in assay [4], -1.41%; in the assay on Trypanosoma cruzi it was 3.82%; in assay [5], 2.74%. Further, the Percent Effect in assay [6] is 21.4%; in the assay filed under Homo sapiens, 5.32%; in [7], 7.62%; in assay [8], 11.8%; in [9] it was -8.68%.
`O=C(CCc1cccnc1)N(Cc1ccsc1)CC1CCCO1` (centres undefined): the Percent Effect is -1.63% in [1]; -2.7% in [2]; -0.366% in assay [3]; -2.41% in assay [4]; 1.93% in the assay with Trypanosoma cruzi; 1.91% in assay [5]. The Percent Effect was 10.3% in assay [6]; -6.2% in the assay listed under Homo sapiens; 1.59% in assay [7]; 7.32% in [8]; -3.52% in assay [9].
On to `CC(C)N1CCOCC2(CN(Cc3ccco3)CCO2)C1` (centres undefined), for which the Percent Effect is -0.00842% in [1]; -5.48% in assay [2]; 2.81% in assay [3]; 4.65% in assay [4]; -2.58% in the assay on Trypanosoma cruzi; 2.4% in assay [5]. In addition, the Percent Effect in assay [6] turned out to be 13.8%; in the assay listed under Homo sapiens, 3.21%; in assay [7] it was 2.08%; in assay [8] it was 8.64%; in assay [9] it was 0.188%.
Regarding `O=C1N(Cc2cccc(F)c2F)CCCC1(O)CN1CCCOCC1` (centres undefined), the Percent Effect in assay [1] is -6.11%; in [2] it was -5.33%; in assay [3], -3.73%; in assay [4], 6.26%; with Trypanosoma cruzi, 1.46%; in assay [5], 0%. The Percent Effect in assay [6] was 5.06%; in the assay listed under Homo sapiens, 5.93%; in assay [7], 4.92%; in assay [8], 11.1%; in [9], -4.58%.
Turning to `O=C(NCCc1nnc2n1CCC2)NC1(c2cccc(F)c2)CC1`, the Percent Effect in [1] was -3.06%; in [2], 15.8%; in assay [3], 4.44%; in [4], -2.57%; with Trypanosoma cruzi it was -3.6%; in assay [5] it was -3.55%. The Percent Effect in [6] is 14.1%; in the assay listed under Homo sapiens it was 11%; in assay [7] it was 0%; in assay [8] it was 10.4%; in [9], -3.66%.
For the compound `Cc1cc(C)n(CC2CCCCN2Cc2cscn2)n1` (centres undefined), the Percent Effect is -3.65% in [1]; 13% in [2]; -3.15% in assay [3]; 14.9% in assay [4]; -1.27% in the assay on Trypanosoma cruzi; 4.42% in assay [5]. The Percent Effect in assay [6] was 7.52%; in the assay filed under Homo sapiens it was 12.4%; in [7], 7.62%; in assay [8], 11.8%; in [9], -10.8%.
